40 molecules from PubChem BioAssay (NCI) can be followed below.

About 83,000 compounds went through this panel and 20% of them were active in at least one assay; those are over-represented in the sample as a whole.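 Activity criterion: percent growth below 10, measured after cells in 96-well plates were exposed to a single compound concentration for 48 hours.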 A number with no mark means an inactive call. Active and inactive are the calls of the source.

The assay deals with HCC-2998 colon. Put plainly: NCI-60 one-dose screen, 48 h (100 = growth as untreated, 0 = no growth, -100 = all killed). The following applies: 10 µM. The procedure:
Growth inhibition of the HCC-2998 human tumor cell line is measured as a screen for anti-cancer activity. Cells are grown in 96 well plates and exposed to the test compound for 48 hours. Compounds are tested at a single concentration, which is 10^-5 M for most compounds. The reported endpoint is percent growth (GI% or GIPRCNT), where numbers from 0 - 100% represent growth inhibition, and numbers from -100% - 0 represent cell death. For example, a value of 40 represents 60% growth inhibition. A value of 0 means no net growth occurred over the course of the experiment. A value of -40 indicates 40% of cells at the beginning of the experiment died by the end of the experiment. A value of -100 means all cells are dead at the end of the experiment.
NCI-60 Human Tumor Cell Lines Screen was performed using the standard one-dose NCI protocol, which is described in more detail at https://dtp.cancer.gov/discovery_development/nci-60/default.htm.
Compounds with GIPRCNT values below 10 were considered active. Activity score was based on GIPRCNT using the following formula: […]
Score is 0 for GIPRCNT values of 100 or above, 50 for GIPRCNT values of 0, and 100 for GIPRCNT values of -100.
For `O=C1NC(=NC2CCCCCC2)N/C1=C\c1ccc2ncoc2c1`, the growth is 68.8%.
As to `Cc1ccc(-c2nc3ccc(C(=O)N=Nc4c(O)[nH]c5ccc(Cl)cc45)cc3[nH]2)cc1`, the growth was -66.8% (active).
For `Cc1ccc(CSc2nc(-c3ccc(F)cc3)c(C#N)c(=O)[nH]2)cc1`, the growth is 115%.
As for `COC[C@@H](CC(C)C)N=C1NC(=O)/C(=C/c2ccc3ncsc3c2)N1`, the growth was 15.5%.
For `N#C/C(=C\c1ccc(N(c2ccccc2)c2ccccc2)cc1)C(N)=O` the value was 73.7%; for `O=C(c1ccc(O)cc1)C1[C@H](c2ccc(Br)cc2)[C@@H](c2ccccc2)NC12C(=O)Nc1ccccc12` (stereo not given in full), -34.8% (active); for `CN1CCN(Cc2ccc(NC(=O)c3cncc(C#Cc4cnc5ccc(N[C@@H]6CCOC6)nn45)c3)cc2C(F)(F)F)CC1`, -99.7% (active).
With `Cc1cc(C(F)(F)F)ccc1C(=O)Nc1sc2c(c1C#N)CCC(=O)C2`, the growth is -10.6% (active).
As to `O=C(Cn1nc(-c2ccccc2)ccc1=O)NNC(=S)NC1CCCCC1`, the growth is 114%.
As for `CC1(C)CC[C@]2(C(=O)N3CCOCC3)CC[C@]3(C)C(=CC[C@@H]4[C@@]5(C)CC[C@H](NCO)C(C)(C)[C@@H]5CC[C@]43C)[C@H]2C1`, the figure is -78.1% (active).
On to `O=C(CNc1nc(-c2ccccc2)cs1)Nc1cccc([N+](=O)[O-])c1`, for which the growth is -99.8% (active).
`CN1CCCN(Cc2ccc(C(=O)Nc3cccc(Nc4ccc5cc(O)ccc5n4)c3)cc2C(F)(F)F)CC1`: the growth was -15.1% (active).
Consider `CC(=O)Nc1ccc(-n2cnc3cc(-c4ccc(O)cc4)ccc32)cc1F`, for which the growth is 33.3%.
With `CC(=C(c1ccc(OCCCN(C)C)cc1)c1ccc(OCCCN(C)C)cc1)c1ccccc1`, the growth is -94.8% (active).
In the case of `COc1ccc(/C(C)=N/N=C2C(=O)N(C)c3ccc(Br)cc32)cc1S(N)(=O)=O`, the growth is 98.3%.
In the case of `COc1ccc(NC(=O)Cn2c(/C=C/c3ccc(N(C)C)cc3)nc3ccccc3c2=O)cc1`, the growth was 63%.
As for `Brc1ccc(/C=C/c2n(Cc3ccc4ccccc4c3)c3ccccc3[n+]2Cc2ccc3ccccc3c2)cc1`, the figure is -98% (active); as for `CN1CCc2c(sc3ncnc(N/N=C/c4ccc5ccccc5c4)c23)C1`, 73.8%.
Regarding `Nc1n[nH]c2cccc(C#Cc3cccc(NC(=O)Nc4cc(C(F)(F)F)cc(C(F)(F)F)c4)c3)c12`, the growth was -95.3% (active).
Consider `O=C1Nc2ccc(Cl)cc2/C1=C/c1cccc(OCc2ccccc2)c1`, for which the growth was 50.6%.
On to `O=c1[nH][nH]c(Nc2ccccc2)c1N=Nc1ccc(F)cc1`, for which the growth is 92.6%.
`O=S(=O)(Nc1ncccn1)c1ccc(-n2c(-c3ccccc3)nc(-c3ccccc3)c2-c2ccccc2)cc1`: the growth was 89.3%.
Consider `Cc1ccc(-c2ccc(SCC(=O)Nc3ccc(Cl)c(C(F)(F)F)c3)nn2)cc1`, for which the growth is 12.9%.
In the case of `CC(=O)c1ccc(NC(=O)NCn2c(=O)[nH]c3ccccc3c2=O)cc1`, the growth was 112%.
For the molecule `CC(=O)NNc1ccc2nnc(-c3ccc(Br)cc3)n2n1`, the growth is 109%.
For `CCOC(=O)C1=C(N)N(c2ccc(Cl)cc2)C2=C(C(=O)CC(C)(C)C2)C1c1ccc(N2CCOCC2)cc1` (stereo not given) the value was 103%.
Regarding `CN1CCN(c2ccc(C(=O)/C=C/c3ccc(OC(F)F)cc3)cc2)CC1`, the growth was -48.9% (active).
With `O=C(NCCCCCCCCCC[P+](c1ccccc1)(c1ccccc1)c1ccccc1)c1ccc(-n2nc(-c3ccccc3O)nc2-c2ccccc2O)cc1`, the growth was -99.5% (active).
As to `O/N=C(\CSc1nnc(-c2c[nH]c3ccccc23)n1-c1ccccc1)c1ccc(Br)cc1`, the growth is -66.5% (active).
`Cn1cc(/C=N/Nc2ccnc3cc(Cl)ccc23)c2ccccc21`: the growth is -87.8% (active).
On to `S=c1nc(-c2ccccc2)cc(-c2cc3ccccc3nc2Cl)[nH]1`, for which the growth is 104%.
Regarding `O=C(Nc1ccc(Cl)c(C(F)(F)F)c1)c1cncc(C#Cc2cnc3ccc(N4CCOCC4)nn23)c1`, the growth is -13.3% (active).
On to `CCCn1c(=O)c2[nH]c(-c3ccc(OCc4nc5ccc(C#N)cc5[nH]4)cc3)nc2n(CCC)c1=O`, for which the growth was 95.3%.
As for `O=C(Cc1ccc2c(c1)CN(C1CCC(=O)NC1=O)C2=O)NCc1cccc2ccccc12` (stereo not given), the growth is -48.6% (active).
Take `Cc1cc(C)nc(NS(=O)(=O)c2ccc(N/C(N)=N/c3nccc(-c4ccccc4)n3)cc2)n1`: the growth is 85.3%.
In the case of `COc1cc(/C=C/C(=O)c2cc(OC)c(OC)c(OC)c2)ccc1Oc1nc(Nc2ccc(F)cc2)nc(N(C)C)n1`, the growth is -81.5% (active).
Turning to `CCOC(=O)N/C(=C1/OCCN1C)[P+](c1ccccc1)(c1ccccc1)c1ccccc1`, the growth is 60.4%.
`COc1ccc(/C=C/C(=O)c2ccc(S(=O)(=O)NCCNc3nc(Nc4ccc(F)cc4)nc(N(C)C)n3)cc2)cc1`: the growth is 59.3%.
With `N#Cc1ccc(NC(=O)CSc2ccc(-c3ccc(Br)cc3)nn2)cc1`, the growth was 92.9%.
For the molecule `OCCCNc1oc(-c2ccccc2)nc1[P+](c1ccccc1)(c1ccccc1)c1ccccc1`, the growth was 2.5% (active).
